# Measured values: PubChem BioAssay AID504710 (Sanford-Burnham Center for Chemical Genomics, 2011)
# The source made the active and inactive calls.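 How the source made its calls: active means inhibition reaching about 16% in any single replicate (limit read from the data); inactive means the rest.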
# Molecular target: Hexokinase HKDC1 (Homo sapiens) (UniProt Q2TB90)
# Test: compounds lowering human HKDC1 activity – biochemical, single concentration, confirmation (AID 504710)
# Settings: recombinant HKDC1, G6PDH/diaphorase/resazurin fluorescence; at 20 µM; active compounds read high
# Hexokinase HKDC1 (Homo sapiens), sequence (Q2TB90 whole entry, looked up): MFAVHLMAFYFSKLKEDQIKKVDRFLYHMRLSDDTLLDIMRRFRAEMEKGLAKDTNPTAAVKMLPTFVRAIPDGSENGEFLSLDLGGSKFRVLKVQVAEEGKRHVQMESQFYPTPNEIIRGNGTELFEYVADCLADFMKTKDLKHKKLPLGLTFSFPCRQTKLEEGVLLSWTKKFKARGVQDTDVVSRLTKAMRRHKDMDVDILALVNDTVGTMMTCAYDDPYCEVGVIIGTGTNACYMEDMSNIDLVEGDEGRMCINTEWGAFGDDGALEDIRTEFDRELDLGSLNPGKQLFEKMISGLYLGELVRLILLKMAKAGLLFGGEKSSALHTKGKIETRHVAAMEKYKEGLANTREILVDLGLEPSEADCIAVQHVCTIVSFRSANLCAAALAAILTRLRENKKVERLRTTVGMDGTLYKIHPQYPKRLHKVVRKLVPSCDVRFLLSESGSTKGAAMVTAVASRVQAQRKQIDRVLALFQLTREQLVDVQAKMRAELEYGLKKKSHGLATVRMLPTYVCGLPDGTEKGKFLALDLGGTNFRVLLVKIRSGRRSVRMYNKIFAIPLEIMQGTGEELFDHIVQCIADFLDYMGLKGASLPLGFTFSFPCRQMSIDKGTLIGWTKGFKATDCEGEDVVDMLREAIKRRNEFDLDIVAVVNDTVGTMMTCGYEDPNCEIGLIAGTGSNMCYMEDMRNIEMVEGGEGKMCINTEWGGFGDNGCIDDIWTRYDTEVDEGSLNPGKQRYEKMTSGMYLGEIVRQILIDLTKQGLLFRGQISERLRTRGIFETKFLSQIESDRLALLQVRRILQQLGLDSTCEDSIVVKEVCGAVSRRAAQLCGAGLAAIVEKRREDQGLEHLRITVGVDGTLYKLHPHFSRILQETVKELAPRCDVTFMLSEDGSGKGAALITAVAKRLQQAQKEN
row,Structure (SMILES),inhibition
1,O=C1C(SCCO)=C(SCCO)C(=O)c2ccccc21,84.1% (active)
2,O=C1C(Nc2ccc(O)cc2)=C/C(=N/S(=O)(=O)c2cccs2)c2ccccc21,56.9% (active)
3,CC(=O)Nc1ccc(NC2=C/C(=N/S(=O)(=O)c3cccs3)c3ccccc3C2=O)cc1,51.9% (active)
4,COc1cc(NC(=O)c2cnc(N)s2)cc(C(=O)Nc2cccc(C(F)(F)F)c2)c1,41.2% (active)
5,O=C(CSc1n[nH]c(-c2cccnc2)n1)Nc1ccc([N+](=O)[O-])cc1Br,56.4% (active)
6,CCOc1ccc(-n2c(C)cc(C(=O)CCl)c2C)cc1,28.5% (active)
7,COc1ccc(C(=O)c2coc3c2C(=O)C(=O)c2ccccc2-3)cc1,44.8% (active)
8,O=[N+]([O-])c1ccc(Sc2nc3ccccc3o2)c([N+](=O)[O-])c1,30.4% (active)
9,COc1ccc(NC(=O)Cc2c[nH]c3ccccc23)cc1S(=O)(=O)N1CCCCC1,-35.1% (inactive)
10,C=CCn1nc([N+](=O)[O-])nc1Sc1cccc2cccnc12,-52.4% (inactive)
11,Cc1nc2c3cc(F)ccc3n(Cc3ccccc3)c2s1,-61.3% (inactive)
12,COc1ccc(C2=NNC(=Nc3cc(S(=O)(=O)N(C)C)ccc3C)SC2)c(OC)c1,-120% (inactive)
13,CCc1ccc(S(=O)(=O)/N=C2/C=C(Sc3ncn[nH]3)C(=O)c3ccccc32)cc1,73% (active)
14,O=C(O)c1ccc(S(=O)(=O)/N=C2\C=C(Nc3ccccc3F)C(=O)c3ccccc32)cc1,75.7% (active)
15,COC1=CC(=O)C(OC)=C(OC)C1=O,71.9% (active)
16,Cc1ccc(S(=O)(=O)/N=C2\C=C(Nc3cccc(C(=O)O)c3)C(=O)c3ccccc32)c(C)c1,57.8% (active)
17,Cc1ccc(NC2c3ncccc3C(=O)N2c2ccccc2C)cc1C (configuration not stated),36.2% (active)
18,CC(C)c1nc2oc3c(=O)[nH]cnc3c2c2c1COC(C)(C)C2,48.4% (active)
19,CC(C)Nc1nnc(SCC(=O)Nc2ccc3c(c2)C(=O)c2ccccc2C3=O)s1,53.5% (active)

row,Structure (SMILES),inhibition
1,O=C(NCCc1ccccc1)c1cnn2c(C(F)F)cc(C3CC3)nc12,59.8% (active)
2,Cc1ccccc1NC1=C/C(=N\S(=O)(=O)c2ccc(C(=O)O)cc2)c2ccccc2C1=O,71.3% (active)
3,O=c1c2ccccc2nc(/C=C/c2cccnc2)n1Cc1ccccc1,60.7% (active)
4,CCCc1nc2oc3c(OC)ncnc3c2c2c1COC(C)(C)C2,42.4% (active)
5,O=C(CSc1nnc(CCCN2C(=O)c3cccc4cccc(c34)C2=O)n1-c1ccccc1)N1CCCCC1,48.3% (active)
6,O=C(O)CSc1cc(NS(=O)(=O)c2ccc(Cl)cc2)c2ccccc2c1O,45.6% (active)
7,O=C(CSc1n[nH]c(-c2cccnc2)n1)Nc1ccnc2ccccc12,46% (active)
8,CCc1nc2c(c(=O)c3ccccc3n2C)c(=O)n1-c1ccc(F)cc1,72.7% (active)
9,COC1=CC(=O)c2c(ccc3ncnc(N)c23)C1=O,87.6% (active)
10,CCCCC(CC)CN=C(N)NC(N)=NCCCCCCN=C(N)NC(N)=NCC(CC)CCCC (configuration not stated),45.9% (active)
11,O=C(O)[C@@H](c1ccccc1)N1Cc2ccccc2C1=O,43.8% (active)
12,CC(C)(C)c1ccc(-c2csc(NNC3=NCCCCC3)n2)cc1,-39.4% (inactive)
13,CCOC(=O)c1c(NC(=O)CSc2nnnn2-c2ccc(OC)cc2)sc(C)c1C,-42.3% (inactive)
14,Nc1nc(-c2cccc(Br)c2)cs1,-40.6% (inactive)
15,CCC(C)C(N)C1=NC(C(=O)N[C@@H](CC(C)C)C(=O)N[C@H](CCC(=O)[O-])C(=O)N[C@H](C(=O)N[C@H]2CCCCNC(=O)[C@H](CC(N)=O)NC(=O)[C@@H](CC(=O)[O-])NC(=O)[C@H](Cc3cnc[nH]3)NC(=O)[C@@H](Cc3ccccc3)NC(=O)[C@H]([C@@H](C)CC)NC(=O)[C@@H](CCCN)NC2=O)[C@@H](C)CC)CS1.[Zn+2] (some centres not stated),74.9% (active)
16,O=C1C(Cl)=C(NCCc2ccccc2)C(=O)c2ccccc21,59.5% (active)
17,COc1ccc(-c2cc(C(=O)NNC(=S)NC(=O)c3c(-c4ccccc4)noc3C)[nH]n2)cc1,-50.1% (inactive)
18,Cc1[nH]n(-c2ccccc2)c(=O)c1/C=N/Nc1nncc(-c2ccccc2)n1,-60.6% (inactive)
